# Bioassay records from PubChem.
# An excerpt weighted towards active compounds, which were near 2.9% of everything screened.
# Mtb hypoxia rep – inhibitors of hypoxia-regulated fluorescent reporter in Mycobacterium tuberculosis | M. tuberculosis hypoxia-regulated fluorescent reporter, fluorescence | fluorescence inhibition, % (test concentration not listed) | hit rate 0.1% among 300,000 | AID 1159583; in the data active means fluorescence inhibition mostly above about 23%, no sharp cut-off; inactive means mostly below about 17%
# GDH-TPI inh – counter-screen for M. tuberculosis FBA inhibitors: GDH-TPI coupled enzymes. inhibition, % at 4.8 µM. hit rate 1.2% among 360,000. GDH-TPI coupled enzyme counterscreen, NADH absorbance. AID 588335; in the data active means inhibition above about 30%;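 further: 0% = DMSO wells and 100% = wells lacking the enzyme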
# Mtb FBA inh – Mtb fructose-bisphosphate aldolase inhibition; purified M. tuberculosis FBA, fluorescence read-out; inhibition, % at 1 µM; hit rate 2.3% among 360,000; P9WQA3; AID 588726; in the data active means inhibition above about 27%;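 further: 0% = vehicle and 100% = reference inhibitor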
# Target sequence (P9WQA3 whole entry, looked up): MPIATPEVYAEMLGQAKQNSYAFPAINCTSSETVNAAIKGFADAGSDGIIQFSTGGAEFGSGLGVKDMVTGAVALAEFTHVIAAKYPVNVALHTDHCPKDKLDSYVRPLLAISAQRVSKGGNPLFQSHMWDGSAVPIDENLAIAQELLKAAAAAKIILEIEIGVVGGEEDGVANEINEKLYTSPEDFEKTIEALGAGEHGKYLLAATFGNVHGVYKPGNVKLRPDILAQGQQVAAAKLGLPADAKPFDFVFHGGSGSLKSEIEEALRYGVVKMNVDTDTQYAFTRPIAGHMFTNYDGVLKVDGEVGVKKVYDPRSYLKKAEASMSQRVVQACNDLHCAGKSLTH
# Mtb BioA inh – inhibitors of Mycobacterium tuberculosis BioA enzyme | purified M. tuberculosis BioA enzyme, plate reader | inhibition, % at 9.99 µM | hit rate 0.096% among 360,000 | AID 602481; in the data active means inhibition above about 40%
# FadD28 binding – inhibitors of Mycobacterium tuberculosis FadD28 bisubstrate binding | hit rate 0.22% among 360,000 | FadD28 bisubstrate probe binding, fluorescence polarization | AID 588549 | inhibition, % at 12.5 µM; in the data active means inhibition above about 8.5%, passing the limit was not always enough
# Active calls of the source: *; . = not tested or not shown; + = active, no number.
SMILES,Mtb hypoxia rep,GDH-TPI inh,Mtb FBA inh,Mtb BioA inh,FadD28 binding
C=CCOc1c(Br)cc(C=NNc2ccc(C(=O)O)cc2)cc1OCC,11,.,.,.,.
C[C@H](CO)N1C[C@H](C)[C@H](CN(C)Cc2ccc(Oc3ccccc3)cc2)Oc2ccc(NS(C)(=O)=O)cc2C1=O,.,.,.,-2,.
COc1cc2oc3ccc(C#Cc4ccc(N)cc4)cc3c(=O)c2cc1OC,16,24,8,-1,0
Oc1ccc(Br)cc1C=NNc1nc(N2CCCCC2)nc(N2CCOCC2)n1,9,.,.,.,.
O=C(N/N=C/c1cn(Cc2cccc(F)c2)c2ccccc12)c1cc(O)cc(O)c1,.,25,1,0,17*
COc1ccccc1-c1cnc2c(c1)C(=O)N([C@@H](C)CO)C[C@@H](C)[C@@H](CN(C)Cc1ccc(F)cc1)O2,.,.,.,-1,.
O=C(C[C@@H]1CC[C@@H]2[C@H](COC[C@@H](O)CN2Cc2nccs2)O1)NCc1ccccc1,.,.,.,-1,.
C=CCn1cc(CN2CCC(C(=O)Nc3ccc(Oc4cccnc4)cc3)CC2)c(C)n1,2,7,-2,-1,16*
CCS(=O)(=O)N=C(N)c1ccccc1,4,.,.,.,.
O=C(Oc1ccc2ccc(=O)oc2c1)c1ccc([N+](=O)[O-])cc1,0,-2,183*,0,-3
COC(=O)C(NC(=O)c1cc(-c2ccccc2)nc2ccccc12)c1ccccc1 (stereo not drawn),1,.,.,.,.
Cc1cc(C)cc(N2C(=O)CS(=O)(=O)C2c2cccc([N+](=O)[O-])c2)c1 (stereo not drawn),.,.,.,-1,.
COc1cc(C=NNc2cc(C)nc(NS(=O)(=O)c3ccccc3)n2)ccc1O,4,.,.,.,.
O=C(O)CC(NNC(=O)c1ccccc1)C(=O)Nc1ccc([N+](=O)[O-])cc1 (stereo not drawn),-1,31*,6,-7,1
CCOC(=O)C(=Cc1c[nH]c2ccc(S(=O)(=O)N(C)C)cc12)C(=O)OCC,5,41*,6,-1,-3
CCOC(=O)C1CCCN(C(=O)c2ccc(OCC)cc2)C1 (stereo not drawn),2,-6,+,0,-3
C[C@@H]1CN([C@H](C)CO)C(=O)Cc2cc(NS(=O)(=O)c3ccc(Cl)cc3)ccc2O[C@H]1CN(C)S(=O)(=O)c1ccc(Cl)cc1,.,.,.,4,.
COc1cc(/C=N/NC(=O)c2cc(-c3ccccc3Cl)nc3ccccc23)cc(OC)c1O,.,39*,-2,.,-1
C[C@@H]1CCCCO[C@@H](CN(C)Cc2ccc3c(c2)OCO3)[C@@H](C)CN([C@H](C)CO)C(=O)c2cc(NC(=O)CCC(F)(F)F)ccc2O1,.,.,.,-1,.
CCc1cccc(NC(=O)C2CCN(c3ncnc4sc(C)c(C)c34)CC2)c1,6,-3,3,1,-1
COc1cc(/C=N/Nc2ccc(C(=O)O)cc2)ccc1O,.,33*,2,.,2
COC(=O)c1ccc(C2C=C(C(=O)O)OC(OCc3ccc(CO)cc3)C2)cc1 (stereo not drawn),3,.,.,.,.
COc1ccc(OC)c(C=Nc2ccccc2-c2nc3ccccc3[nH]2)c1,3,17,+,.,-1
COc1cccc(NC(=O)N(C)C[C@H]2Oc3cc(C#CC4(O)CCCC4)ccc3S(=O)(=O)N([C@H](C)CO)C[C@H]2C)c1,.,.,.,-4,.
CCN(CC)c1ccc(CC2C(=O)N(C)C(=O)N(C)C2=O)cc1,-6,9,42*,.,-4
SMILES,Mtb hypoxia rep,GDH-TPI inh,Mtb FBA inh,Mtb BioA inh,FadD28 binding
Cc1ccsc1/C=N/NC(=O)c1nnn(-c2nonc2N)c1-c1ccc2c(c1)OCO2,.,32*,-4,-1,0
COc1ccc(C2/C(=C(/O)c3ccc(C)cc3)C(=O)C(=O)N2c2ccccn2)cc1OC (stereo not drawn),-1,32*,0,-1,0
O=C(O)c1cccc(NN=Cc2cn(-c3ccccc3)nc2-c2cccs2)c1,9,.,.,.,.
CCOC(=O)c1oc2nc(C(C)C)c3c(c2c1N)CC(C)(C)OC3,.,-2,149*,-1,-3
Nc1[nH]c(N=NC(=O)c2ccc(F)cc2)c2ccccc12,4,33*,-2,.,-6
O=C(N/N=C/C(Br)=C/c1ccccc1)c1ccncc1,.,36*,-1,.,-3
CCN1C(=O)/C(=C2\C=Cc3ccccc3N2CC)SC1=S,37*,7,0,.,-3
Cc1cc(NS(=O)(=O)c2ccc(NC(=O)c3ccc([N+](=O)[O-])s3)cc2)nc(C)n1,.,31*,-1,7,0
CC(C)(C)c1cc[n+](-c2[nH]c(=O)sc2C=N/N=C(\[O-])c2cccnc2)cc1,10,.,.,.,.
O=c1/c(=C\c2cc([N+](=O)[O-])cc([N+](=O)[O-])c2O)sc2nc3ccccc3n12,.,12,-14,1,23*
CC1=CC=CN2C1=NC(=O)CC2(C)C(=O)N(CC(=O)NC1CCCC1)Cc1ccccc1 (stereo not drawn),8,10,152*,-1,1
COc1cc2ccccc2cc1C(=O)N/N=C/c1ccc2c(c1)OCO2,.,42*,4,-1,.
COc1ccc(/C=C2\SC(=O)N(CC(=O)N(C)C3CCS(=O)(=O)C3)C2=O)cc1 (stereo not drawn),1,34*,4,0,-1
Cc1noc(/C=C/N(C)C)c1S(=O)(=O)N1CCN(c2ccc(F)cc2)CC1,8,34*,-2,-1,2
CC(C)Cc1[nH]c(=O)c(C#N)c2c1COC(C)(C)C2,13,31*,17,-1,-1
CCOc1ccc(/C=N/NC(=O)c2ccc(Cn3cc([N+](=O)[O-])cn3)o2)cc1,.,42*,-5,10,-2
Cc1cccc(C(=O)Nc2cc(=O)n(C)c(=O)n2C)c1,-7,-6,0,-1,0
CCOC(=O)/C=c1\s/c(=C\c2c(OC)ccc3ccccc23)c(=O)n1CC(=O)NCC1CCCO1 (stereo not drawn),.,38*,-3,-3,-2
CCOC(=O)c1cc2ccc3ccccc3c2oc1=O,7,8,+,1,-5
O=[N+]([O-])c1ccc(Nc2ccccc2)c2nonc12,.,8,-10,6,-1
O=C(NN=Cc1c[nH]c2ccccc12)c1cc(Br)ccc1O,3,.,.,.,.
CC(=O)OCC1OC(c2ccccc2)C(OC(C)=O)C(OC(C)=O)C1OC(C)=O (stereo not drawn),6,-4,0,.,0
CCCNC(=O)NC[C@@H]1[C@H](c2ccc(C3=CCCC3)cc2)[C@@H](CO)N1C(=O)CC,.,.,.,-2,.
Cc1ccc(-c2cnc3c(c2)C(=O)N([C@@H](C)CO)C[C@@H](C)[C@@H](CN(C)C(=O)Cc2ccccc2)O3)cc1,.,.,.,3,.
C[C@@H]1CN([C@H](C)CO)C(=O)c2cc(N(C)C)ccc2O[C@H]1CN(C)Cc1ccc(C(=O)O)cc1,.,.,.,-1,.
SMILES,Mtb hypoxia rep,GDH-TPI inh,Mtb FBA inh,Mtb BioA inh,FadD28 binding
C(=N\Nc1cc(N2CCCCC2)ncn1)/c1ccco1,.,42*,-2,4,-2
Cc1cccc(N2CCN(C(=O)COc3ccc4ccc(=O)oc4c3)CC2)c1C,-1,-6,1,35,-3
CCCCOC(=O)Nc1nnc(/C=C/c2ccc(OC)cc2)s1,3,20,17,.,0
CCOCCn1c(=NC(=O)c2cc3ccccc3oc2=O)sc2cc(S(N)(=O)=O)ccc21,.,46*,-1,0,0
C#CC1(O)CCC2C3CCC4=CC(=NOCC(=O)NCC(=O)NC(C(=O)O)C(C)C)CC[C@]4(C)C3CC[C@@]21C (stereo partly drawn),-7,.,.,.,.
CC(C)C#Cc1cnc2c(c1)C(=O)N([C@@H](C)CO)C[C@@H](C)[C@@H](CN(C)C(=O)Nc1cc(F)ccc1F)O2,.,.,.,2,.
